Assay [1] in a line: Nuclear factor erythroid 2-related factor 2/antioxidant responsive element (Nrf2/ARE) small molecule agonists: qHTS cell viability counter screen in human keratinocytes (AID 1919968; active = well fitted curve in the direction sought with a large enough effect in the repeat runs; an effect the other way counts as inactive or inconclusive; note: nearly all actives have a fitted effect of over 55% in size; note: potency is the fitted concentration of half-maximal effect). In a few lines: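 CellTiter-Fluor fluorescence, read 1 h after reagent, gave viability in the same wells as the ARE-luciferase assay. KeratinoSens cells (1,500/well) had 23 h compound exposure at 37 C/5% CO2 following 5 h plating.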

Assay [2] is described as follows: Nuclear factor erythroid 2-related factor 2/antioxidant responsive element (Nrf2/ARE) small molecule agonists: luciferase reporter gene qHTS assay in human keratinocytes (AID 1919969). Note: nearly all actives have a fitted effect of over 35% in size. Note: potency is the fitted concentration of half-maximal effect. In general terms: A reporter such as luciferase makes a cellular process visible.
In assay [3] the target is KiSS-1 receptor (Homo sapiens) (UniProt Q969F8). Briefly: Human kisspeptin (KISS1R) small molecule agonists, calcium flux assay in KISS1R-HEK293 cells (AID 1920064; active = well fitted curve in the direction sought with a large enough effect in the repeat runs; an effect the other way counts as inactive or inconclusive). The procedure, abridged: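 Agonist mode: intracellular calcium rise tracked at 1 s intervals over 3 min (480/540 nm) immediately after compound addition to dye-loaded KISS1R-HEK293 stable cells. Each compound tested at 15 concentrations in triplicate.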
KiSS-1 receptor (Homo sapiens), sequence (Q969F8 whole entry, looked up): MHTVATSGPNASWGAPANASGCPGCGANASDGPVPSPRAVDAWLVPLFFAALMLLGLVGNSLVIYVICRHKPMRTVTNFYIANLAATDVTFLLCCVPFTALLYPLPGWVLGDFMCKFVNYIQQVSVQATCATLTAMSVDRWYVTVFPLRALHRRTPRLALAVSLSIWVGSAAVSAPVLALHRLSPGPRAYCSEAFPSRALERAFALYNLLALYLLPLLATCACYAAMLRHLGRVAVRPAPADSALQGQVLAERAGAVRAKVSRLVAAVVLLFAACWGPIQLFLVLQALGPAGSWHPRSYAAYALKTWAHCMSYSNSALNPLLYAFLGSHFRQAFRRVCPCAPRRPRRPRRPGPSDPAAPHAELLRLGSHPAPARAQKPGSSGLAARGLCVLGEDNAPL
(A change in cytosolic calcium serves as a functional read-out for many receptors and channels.)

Assay [4] is described as follows: G protein-coupled receptor (GPCR) small molecule agonists, calcium flux assay: HEK293 wild type cell line counter screen (AID 1920065). The procedure, abridged: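 Calcium flux counter screen: compound added in agonist mode at 15 concentrations in triplicate to dye-loaded parental HEK293 cells. Fluorescence (480/540) read kinetically for 3 min; ATP served as positive control.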

Assay [5] is described as follows: p53 small molecule agonists, cell-based qHTS assay with human liver microsomes (AID 1963577).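 Note: p53 response element beta-lactamase reporter cells with liver microsomes plus NADPH.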 The procedure, abridged:
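Reporter activation was measured by LiveBLAzer fluorescence intensity in p53RE-bla cells, which had been exposed to compounds for 16 h at 37 C alongside 0.5 mg/mL human liver microsomes and 0.5 mg/mL NADPH (final concentrations).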
A general note: qHTS replaces the single test concentration by a dilution series.

Assay [6] can be described thus: p53 small molecule agonists, cell-based qHTS assay with rat liver microsomes (AID 1963578). The procedure, abridged: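 Compound in DMSO added to p53RE-bla cells 5 h post-plating; rat microsomes/NADPH 0.5 mg/mL final; 16 h, 37 C; LiveBLAzer 2 h RT.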
The nature of assay [7]: p53 small molecule agonists, cell-based qHTS assay with rat liver microsomes: qHTS cell viability counter screen (AID 1963580). Note: nearly all actives have a fitted effect of over 45% in size. In a few lines: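 Cytotoxicity counter screen: intracellular ATP measured by CellTiter-Glo luminescence in the same wells as the beta-lactamase reporter read, on HCT-116 p53RE-bla cells exposed 16 h at 37 C to compounds with rat liver microsomes and NADPH, each 0.5 mg/mL final.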

Assay [8] in a line: p53 small molecule agonists, cell-based qHTS assay: qHTS cell viability counter screen (AID 1963581). Note: nearly all actives have a fitted effect of over 45% in size. The procedure, abridged:
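Counter screen read by CellTiter-Glo luminescence (ATP content, 30 min at room temperature), run in the same wells as the beta-lactamase reporter read. HCT-116 p53RE-bla cells saw compounds for 16 h at 37 C.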

A short description of assay [9]: p53 small molecule agonists, cell-based qHTS assay (AID 1963582; active = well fitted activation curve with a large enough effect in the signal ratio in the repeat runs, not every such curve was filed as active; the % refers to the signal ratio). In a few lines:
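Read-out is beta-lactamase FRET fluorescence after 2 h at room temperature with LiveBLAzer B/G substrate. p53 response element-bla cells were treated 16 h at 37 C with compounds in DMSO, added 5 h after seeding.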

For assay [10], the target named is 5-hydroxytryptamine receptor 2A (Homo sapiens) (UniProt P28223). Briefly: 5-hydroxytryptamine receptor 2A (HTR2A) small molecule antagonists, cell-based qHTS assay (AID 1963586). Note: nearly all actives have a fitted effect of over 45% in size. Note: potency is the fitted concentration of half-maximal effect. In a few lines: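 CHO cells stably expressing human HTR2A were plated for 18 h at 37 C, then loaded with calcium dye for 1 h. Compounds were preincubated 5 min at room temperature before DOI (4 nM solution) was added. Kinetic fluorescence was read for 3 min.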
5-hydroxytryptamine receptor 2A (Homo sapiens), sequence (P28223 whole entry, looked up): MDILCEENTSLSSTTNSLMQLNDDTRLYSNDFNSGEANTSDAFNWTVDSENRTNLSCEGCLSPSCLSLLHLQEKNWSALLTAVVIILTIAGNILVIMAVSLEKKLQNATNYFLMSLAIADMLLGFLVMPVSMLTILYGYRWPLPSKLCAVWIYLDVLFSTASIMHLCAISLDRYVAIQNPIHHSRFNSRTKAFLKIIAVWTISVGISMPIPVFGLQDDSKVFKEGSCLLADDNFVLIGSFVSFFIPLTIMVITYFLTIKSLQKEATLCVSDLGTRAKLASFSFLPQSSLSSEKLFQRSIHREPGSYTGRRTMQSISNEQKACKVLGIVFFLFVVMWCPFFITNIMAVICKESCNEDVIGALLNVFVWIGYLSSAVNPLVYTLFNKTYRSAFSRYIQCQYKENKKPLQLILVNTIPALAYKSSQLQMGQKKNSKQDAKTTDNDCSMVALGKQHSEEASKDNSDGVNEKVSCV

For assay [11] the target is unchanged. Briefly: 5-hydroxytryptamine receptor 2A (HTR2A) small molecule agonists, cell-based qHTS assay (AID 1963587). Note: nearly all actives have a fitted effect of over 30% in size. Note: potency is the fitted concentration of half-maximal effect. In a few lines:
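CHO cells stably expressing human HTR2A, plated 18 h, loaded with calcium dye 1 h at 37 C. Agonist mode: compounds added and intracellular calcium fluorescence recorded kinetically for 2 min at 1 sec intervals.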

Assay [12] has as its target Muscarinic acetylcholine receptor M1 (Homo sapiens) (UniProt P11229). Briefly: Cholinergic receptor muscarinic 1 (CHRM1) small molecule antagonists, cell-based qHTS assay (AID 1963588). Note: nearly all actives have a fitted effect of over 40% in size. Note: potency is the fitted concentration of half-maximal effect. In a few lines:
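Compounds were tested at 15 concentrations in three independent runs. Dye-loaded CHRM1-CHO cells were exposed 5 min at room temperature before stimulation by acetylcholine added at 50nM. Intracellular calcium was read kinetically on FDSS for 3 min.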

Assay [13] has the same target. Briefly: Cholinergic receptor muscarinic 1 (CHRM1) small molecule agonists, cell-based qHTS assay (AID 1963589). Note: nearly all actives have a fitted effect of over 35% in size. In a few lines: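 Agonist-mode calcium-flux screen: compounds at 15 concentrations, three independent runs, were pin-transferred onto dye-loaded human CHRM1-CHO cells. Fluorescence was then recorded kinetically every second over minutes.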
Assay [14] is described as follows: cAMP Responsive Elements (CRE) small molecule antagonists, cell-based qHTS assay (AID 1963591; active = well fitted inhibition curve with a large enough effect in the signal ratio in the repeat runs, not every such curve was filed as active; the % refers to the signal ratio). The procedure, abridged: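 Antagonist mode: compounds are added alongside the adenylyl cyclase activator NKH477 (0.25 uM final) to CRE-bla HEK293T cells for 3 h. LiveBLAzer FRET substrate, 2 h at room temperature, reports bla expression.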
The target in assay [15] is Beta-2 adrenergic receptor (Homo sapiens) (UniProt P07550). Briefly: Adrenergic beta2 receptor (ADRB2) small molecule antagonists, cell-based qHTS assay (AID 1963592). Note: series mostly up to about 92 µM; nearly all actives have a fitted effect of over 50% in size. The procedure, abridged: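 Assay format: CHO-ADRB2 cells, 18-20hr seeding at 37C/5% CO2, then compound plus 1nM isoproterenol agonist mix for 0.5hr RT. Homogeneous time-resolved fluorescence cAMP detection after 1hr, expressed as 665/615 nm ratio.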
Beta-2 adrenergic receptor (Homo sapiens), sequence (P07550 whole entry, looked up): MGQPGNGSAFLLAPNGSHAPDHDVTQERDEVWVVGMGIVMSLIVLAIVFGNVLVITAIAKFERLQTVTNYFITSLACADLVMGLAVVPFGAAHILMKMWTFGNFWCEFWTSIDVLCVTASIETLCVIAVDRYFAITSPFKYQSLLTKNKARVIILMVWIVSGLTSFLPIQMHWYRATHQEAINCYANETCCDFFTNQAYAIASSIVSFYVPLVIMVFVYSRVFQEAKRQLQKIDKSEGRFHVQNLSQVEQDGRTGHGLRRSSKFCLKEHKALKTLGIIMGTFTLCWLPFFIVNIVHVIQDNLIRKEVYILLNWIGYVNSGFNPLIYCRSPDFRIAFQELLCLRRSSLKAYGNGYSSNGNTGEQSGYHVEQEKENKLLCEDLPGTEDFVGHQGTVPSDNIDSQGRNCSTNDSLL

The target of assay [16] is D(2) dopamine receptor (Homo sapiens) (UniProt P14416). Briefly: Dopamine D2 receptor (DRD2) small molecule agonists, cell-based qHTS assay (AID 1963594). Note: nearly all actives have a fitted effect of over 35% in size. Note: potency is the fitted concentration of half-maximal effect. The procedure, abridged: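 HEK293 cells stably expressing human DRD2, pre-treated with PDE inhibitor Ro20-1724 (0.1 mM final) and compound 10 min at room temperature, then stimulated with NKH477 (200nM […]) for 30 min. cAMP read by HTRF (665/620 nm).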
D(2) dopamine receptor (Homo sapiens), sequence (P14416 whole entry, looked up): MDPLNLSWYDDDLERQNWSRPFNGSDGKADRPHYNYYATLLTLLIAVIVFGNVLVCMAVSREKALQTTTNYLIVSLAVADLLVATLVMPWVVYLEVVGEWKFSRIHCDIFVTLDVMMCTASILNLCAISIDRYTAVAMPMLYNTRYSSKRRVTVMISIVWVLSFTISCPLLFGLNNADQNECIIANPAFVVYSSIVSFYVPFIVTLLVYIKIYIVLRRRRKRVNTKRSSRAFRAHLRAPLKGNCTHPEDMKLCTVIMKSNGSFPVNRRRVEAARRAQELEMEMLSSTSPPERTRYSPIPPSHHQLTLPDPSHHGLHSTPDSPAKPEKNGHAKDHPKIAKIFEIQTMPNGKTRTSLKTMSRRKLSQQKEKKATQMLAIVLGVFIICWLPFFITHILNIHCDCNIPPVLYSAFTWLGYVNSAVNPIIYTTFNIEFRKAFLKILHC

The target is the same in assay [17]. Briefly: Dopamine D2 receptor (DRD2) small molecule antagonists, cell-based qHTS assay (AID 1963595; active = well fitted inhibition curve with a large enough effect in the signal ratio in the repeat runs, with a control signal flat; the % refers to the signal ratio; note: potency is the fitted concentration of half-maximal effect). The procedure, abridged:
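Antagonist mode in DRD2-HEK293 cells: after compound addition with 0.1 mM Ro20-1724, cells received quinpirole (12 nM) and NKH477 (200 nM) for 30 min at room temperature; HTRF cAMP read after 1 h detection.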

Assay [18] in a line: p53 small molecule agonists, cell-based qHTS assay with human liver microsomes: qHTS cell viability counter screen (AID 1963579). Note: nearly all actives have a fitted effect of over 45% in size. In a few lines:
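HLM-supplemented (0.5 mg/mL final) and NADPH-supplemented (0.5 mg/mL final) p53RE-bla cultures, 4,000 cells per well, were dosed with compounds in DMSO for 16 h at 37 C; luminescent ATP detection (CellTiter-Glo, 30 min, room temperature) quantified surviving cells.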

A short description of assay [19]: cAMP Responsive Elements (CRE) small molecule agonists, cell-based qHTS assay (AID 1963590). The procedure, abridged:
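Agonist mode: compound added to CRE-bla HEK 293T cells (2,000/well, 18 h after plating) for 3 h at 37 C/5% CO2. Reporter activity detected via FRET beta-lactamase substrate, 2 h room-temperature loading.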

The target in assay [20] is Beta-2 adrenergic receptor (Homo sapiens) (UniProt P07550). Briefly: Adrenergic beta2 receptor (ADRB2) small molecule agonists, cell-based qHTS assay (AID 1963593).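 Note: CHO cells stably overexpressing human ADRB2.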 In a few lines: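 CHO cells stably over-expressing ADRB2 were plated overnight at 37C, then dosed with compounds plus a stimulation mix containing 100uM IBMX and 25uM Ro-20-1724 for 0.5hr at room temperature. cAMP was measured by HTRF competition, 1hr.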

Results on eight molecules are retold here after PubChem BioAssay (Tox21).

Values without a mark were called inactive. Results filed as inconclusive are left out. The source made the active and inactive calls. Unless noted, calls come from the whole dose curve.

Muscarinic acetylcholine receptor M1 (Homo sapiens), sequence (P11229 whole entry, looked up): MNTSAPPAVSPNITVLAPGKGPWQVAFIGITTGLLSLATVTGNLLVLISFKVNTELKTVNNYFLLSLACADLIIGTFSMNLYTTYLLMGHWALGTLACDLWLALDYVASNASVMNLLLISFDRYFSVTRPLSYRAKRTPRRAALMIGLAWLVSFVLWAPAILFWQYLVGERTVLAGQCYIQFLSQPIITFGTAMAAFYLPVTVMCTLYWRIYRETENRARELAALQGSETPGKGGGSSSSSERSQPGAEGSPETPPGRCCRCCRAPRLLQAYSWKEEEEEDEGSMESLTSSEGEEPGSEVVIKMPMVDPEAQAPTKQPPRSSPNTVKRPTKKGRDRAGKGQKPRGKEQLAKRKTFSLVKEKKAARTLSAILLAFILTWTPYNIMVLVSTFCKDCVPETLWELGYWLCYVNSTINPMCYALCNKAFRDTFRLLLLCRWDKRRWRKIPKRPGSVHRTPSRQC

Turning to `O=C(Cl)c1ccccc1F`, the Potency result in [1], in [2], in assay [3], in [4], in assay [5] and in assay [6] was “inactive” in each case. Further, the Potency entry in [7], in assay [8], in assay [9], in [10], in [11] and in [12] was “inactive” in each case. Besides, the Potency entry in assay [13], in assay [14], in assay [15], in assay [16] and in assay [17] was “inactive” throughout.

As for `Cc1cc(C(C)(C)c2ccc(O)c(C)c2)ccc1O`, the Potency in assay [1] is 58.2 µM (active); in assay [10] it was 35.7 µM (active); in assay [11] it was 52.3 µM (active). Moreover, the Potency result in [2], in [5], in [6], in assay [8], in assay [13] and in [15] was “inactive” in each case. The Potency result in assay [16] and in [17] was “inactive” each time.

With `CCOC(=O)CBr`, the Potency result in assay [1], in assay [2], in assay [3], in assay [4], in assay [5] and in assay [6] was “inactive” each time. Moreover, the Potency entry in assay [18], in assay [7], in assay [9], in assay [10], in [11] and in [12] was “inactive” throughout. In addition, the Potency result in assay [13], in assay [19], in assay [14], in assay [15], in assay [16] and in assay [17] was “inactive” each time.

For `COc1cc(C[C@@H](C)N)c(OC)cc1Br`, the Potency result in [1], in assay [2], in assay [3], in assay [4], in [5] and in [6] was “inactive” throughout. In addition, the Potency entry in [18], in assay [7], in [8], in [9], in assay [10] and in assay [13] was “inactive” each time. Besides, the Potency entry in assay [19], in assay [14] and in assay [17] was “inactive” throughout. The Potency in assay [12] was 17.2 µM (active); in [16] it was 3.96 µM (active).

With `CC(C)(C)NCC(O)c1cc(Cl)c(N)c(Cl)c1` (stereo not given), the Potency result in assay [1], in assay [2], in assay [3], in assay [4], in [5] and in assay [6] was “inactive” in each case. For the same molecule, the Potency entry in assay [18], in [7], in assay [8], in assay [9], in assay [14] and in assay [16] was “inactive” each time. Further, the Potency in [17] was 2.1 nM (active).

Regarding `CCOC(=O)/C=C(C)/C=C/C[C@@H](C)CCCC(C)C`, the Potency entry in assay [1], in assay [5], in assay [6], in assay [18], in [7] and in assay [8] was “inactive” in each case. Further, the Potency result in [11], in [12], in assay [13], in assay [19], in assay [14] and in assay [15] was “inactive” in each case. The Potency entry in assay [16] was “inactive”. Moreover, in assay [2], the Potency was 68.6 µM (active).

As for `CC(Cc1ccc2c(c1)OCO2)NO` (stereo not given), the Potency entry in [1], in [2], in [3], in assay [4], in [6] and in assay [18] was “inactive” throughout. The Potency result in [7], in assay [8], in assay [9], in assay [12], in [19] and in [14] was “inactive” throughout. In addition, the Potency entry in [15], in [20], in assay [16] and in assay [17] was “inactive” throughout. The Potency in [11] is 1.33 µM (active).

Turning to `ClC(Cl)=C(Cl)Cl`, the Potency result in assay [1], in assay [2], in assay [5], in assay [6], in assay [7] and in [8] was “inactive” in each case. Further, the Potency entry in assay [9], in assay [11], in assay [12], in [19], in [14] and in [20] was “inactive” throughout. Moreover, the Potency result in assay [16] is “inactive”.
